# Screening results: PubChem BioAssay, National Center for Advancing Translational Sciences (NCATS)
# The list is not random: actives were taken first. Their share in the collection is about 7.9%.
# FMDV antiviral: foot and mouth disease virus antiviral activity. FMDV antiviral cell-based qHTS. Potency, µM (doses to about 57.9 µM), inactives show at the top dose activity change, negative = inhibition, usual class: inhibitors. actives 1.2% (n = 410,000). AID 1159524; calls by dose curve; tested in HEK293T cells; also: read-out not given here; potency is read from the fitted curve at half-maximal effect; nearly all actives have a fitted effect of over 45% in size
# Lassa entry inh: inhibitors of Lassa virus binding or cell entry; Lassa virus pseudotype entry inhibition, cell reporter; Potency, µM (top dose mostly 37.9 µM), without a hit: top-dose activity change, negative = inhibition, most hits filed as inhibitors; actives 1.2% (n = 300,000); AID 540256; calls by dose curve; tested in HEK293 cells; also: potency is read from the fitted curve at half-maximal effect; nearly all actives have a fitted effect of over 50% in size
# Marburg entry inh: blocks Marburg virus binding to or entry into cells; Marburg virus pseudotyped entry inhibition, cell reporter; Potency, µM (titrated, usually from 37.8 µM), for the others: at the highest dose activity change, negative = inhibition, usual class: inhibitors; actives 1.8% (n = 300,000); AID 540276; calls by dose curve; tested in HEK293 cells; also: potency is read from the fitted curve at half-maximal effect
# HCMV inh: blocks human cytomegalovirus replication | HFF cells, HCMV-luciferase reporter, 72 h; stronger effect = lower value | activity change, negative = inhibition, % at 57.5 µM | actives 4.5% (n = 410,000) | AID 1259415; in the data active = activity change below about -60%; inconclusive = no clear call, values can overlap the other calls; inactive = above about -39%
#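 Two-dose cell screen: HFF monolayers treated with compounds and infected with luciferase-expressing HCMV at 1 PFU/cell, 72 h at 37C, then lysed for luciferase measurement.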
# HCV inhibitor: blocks hepatitis C virus | actives 3.4% (n = 340,000) | Huh7.5.1 HCVcc-Cre infection, luciferase reporter, 44 h | Potency, µM (titrated, usually from 41.8 µM), for inactives: at the highest dose activity change, negative = inhibition, usual class: inhibitors; active = well fitted inhibition curve with a large enough effect; inconclusive = small, poorly fitted or top-dose-only effect, or another doubt; inactive = no such curve, though single readings can be large or run the other way; also: potency is read from the fitted curve at half-maximal effect
#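 Infectious HCV cell culture screen: compound-treated cells (1,000/well, pre-plated 4 h) are infected with HCVcc-Cre at roughly 0.5 moi and grown 44 h. Infection is quantified by luciferase signal after 15 min substrate incubation at room temperature.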
# Numbers without * were called inactive; u = inconclusive; x = no result given; [ ] = dose if it differs, or a comment. % is scaled to controls: 0 for no effect and ±100 for the full control effect.
SMILES,FMDV antiviral,Lassa entry inh,Marburg entry inh,HCMV inh,HCV inhibitor
Cc1nn(C)cc1CNCc1ccc(OCC(O)CN(C)Cc2ccccc2)cc1 (stereo not drawn),-10%,x,x,1,u
CCOC(=O)c1cnc2ccccc2c1Nc1ccc(C(=O)O)cc1,-5%,1%[46.1 µM],u,-3,-10%
CN(C)CCNC(=O)c1ccc2c(=O)n(Cc3ccc(Cl)cc3)c(=S)[nH]c2c1,-10%,u,u,12,u
CCc1ccc(NC(=O)c2ccc(Cn3nc(N4CCN(c5ccccc5)CC4)ccc3=O)o2)cc1,u,-22%[46.1 µM],x,u,x
COc1ccc(-c2cc(C)no2)cc1S(=O)(=O)N1CCOc2ccc(Cl)cc21,13%,8%[46.1 µM],x,u,-2%
COC(=O)c1c(-c2ccc(C)cc2)csc1NC(=O)Cc1ccc(OC)c(OC)c1,u,u,u,-65*,u
NC(=O)c1ccc(CSc2nc3ccccc3s2)cc1,8%,u,u,76,4%
COc1ccc(CCN2CCC(CNC(=O)c3cnn(-c4ccc(C)cc4)c3C3CCN(C(=O)OC(C)(C)C)CC3)CC2)cc1,-4%,u,x,0,x
Nc1c(C(=O)NCCN2CCOCC2)c2nc3ccccc3nc2n1-c1cccc(F)c1,-20%,-5%,2%,u,u
CC1(C)Cc2ccccc2C2=NNC(=O)C2=N1,u,u,u,-102*,u
Cc1ncc2c(c1CNC(=O)c1ccc3c(c1)OCO3)CCN(C(=O)/C=C/c1ccccc1Cl)C2,-5%,x,x,x,x
CC1=C(C(=O)Nc2ccc(C)cc2C)C(c2ccc([N+](=O)[O-])cc2)n2ncc(C(=O)Nc3ccc(F)cc3)c2N1 (stereo not drawn),1%,11%[46.1 µM],x,-1,x
COc1ccc(OC)c(N(C(=O)c2snc(C(N)=O)c2N)C(C(=O)NCc2ccccc2)c2ccc(O)cc2)c1 (stereo not drawn),0%,u,-15%,0,u
Cc1ccc(NC(=O)c2c(C)oc3ccc(O)c(CN4CCCC4)c23)c(C)c1,-10%,25%[46.1 µM],-12%[46.1 µM],-6,x
Cc1ccc(Nc2nc(NCc3ccco3)c3ccccc3n2)cc1,-42%,2.8µM*,u,-82*,3.5µM*
CN(CCc1ccccc1)C(=O)c1ccc(NC(=O)Cc2ccc(NC(=O)C3CCCN(C(=O)C4CCCC4)C3)cc2)cc1 (stereo not drawn),u,x,x,-68*,u
COc1ccc(OC)c(C(c2nnnn2Cc2ccccc2)N2CCN(C)CC2)c1 (stereo not drawn),-12%,-15%,u,-13,6%
CN(Cc1ccc(F)cc1)S(=O)(=O)c1nnc(NC(=O)c2ccccc2Cl)s1,13%,18%[46.1 µM],x,u,x
O=C(C1=C[C@H](c2ccc(C(F)(F)F)cc2)C[C@H](OCc2ccc(CO)cc2)O1)N1CCN(Cc2ccc3c(c2)OCO3)CC1,u,x,x,-18,10µM*
COC1(C(F)(F)F)NC(=O)N(c2ccc(F)cc2)C1=O (stereo not drawn),-12%,-1%[46.1 µM],-4%[46.1 µM],10,x
CN(c1ccccc1)S(=O)(=O)c1cccc(NC(=O)c2cccc(C#N)c2)c1,25µM*,x,x,0,10µM*
O=C1c2ccccc2-c2onc3ccc(NCc4ccco4)c1c23,u,-24%,u,x,10µM*
N#Cc1c(N)n(CCNC(=O)c2ccccc2)c2nc3ccccc3nc12,-21%,-5%,-1%,-66*,0%
CC(=O)c1ccc(NC(=S)N2CCCC(C(F)(F)F)C2)cc1 (stereo not drawn),20%,24%,-14%[46.1 µM],-8,20%
O=C(C1CCC1)N1CCN(c2ccnc3cc(Cl)ccc23)CC1,-25%,x,x,-87*,u
SMILES,FMDV antiviral,Lassa entry inh,Marburg entry inh,HCMV inh,HCV inhibitor
C[C@@H]1CN(C2CCN(S(=O)(=O)c3ccc4ccccc4c3)CC2)C[C@H](C)O1,x,x,-29%,x,x
Cc1ccc(N2C(=O)NC(=O)/C(=C/c3cnc(-c4ccccc4)nc3)C2=O)cc1C,-11%,17%,14%,57,5%
CCOc1ccccc1Nc1cc(C)nc2ccccc12,-19%,x,x,-62*,x
C=C[C@H]1CN2CC[C@H]1C[C@H]2[C@H](OC(=O)OCC)c1ccnc2ccc(OC)cc12,-15%,x,x,x,x
C/C(=N/O)C(=O)NCCCn1ccnc1,x,x,20%[46.1 µM],x,x
CC(=O)OCCCNc1cc(Sc2nc3ccccc3s2)c2nonc2c1[N+](=O)[O-],u,4%,20%,x,-6%
O=S(=O)(c1cccs1)N1CCC(CO)(Cc2ccc(Cl)cc2)CC1,u,u,7.9µM*,21,u
Cn1c(C=O)c(-c2ccc3c(c2)OCCO3)c2ccccc21,-20%,x,x,u,16µM*
Cc1cc2c(n1-c1ccc(C(=O)NCC(C)c3ccccc3)cc1)CCCC2 (stereo not drawn),18%,-26%[46.1 µM],x,-61*,x
CC(C)C(NC(=O)c1ccccc1F)C(=O)NCC(c1ccco1)N1CCCCC1 (stereo not drawn),2%,10%,u,-64*,0%
CCn1c(SCC(=O)Nc2ccccc2C)nc2nc3c(cc2c1=O)COC(C)(C)C3,-15%,x,x,-6,10µM*
CCn1nc(C)c(CN2CCCC(C(=O)c3cccc(OC(C)C)c3)C2)c1C (stereo not drawn),u,x,x,u,8.9µM*
CC[C@H]1CN2CCC1C[C@H]2[C@H](O)c1ccnc2ccc(OC)cc12 (stereo partly drawn),-26%,x,x,-68*,3%
COc1ccc(C(=O)NCCn2cc(SCc3cccc(F)c3)c3ccccc32)cc1OC,18µM*,u,u,u,x
CCCCN(CCCC)C1=C(C(=O)c2ccccc2)N(CC)S(=O)(=O)c2ccccc21,-29%,-20%[46.1 µM],1%[46.1 µM],-32,x
Cc1ccc(-c2nc3ccccc3c(=O)n2-c2cccc(C)n2)cc1,5%,6%,u,-85*,-10%
Cc1ccc(-c2nc(=O)[nH]c3ccc(Br)cc23)cc1,-12%,3%,-14%,u,-4%
CCCc1nc(SCC(=O)Nc2ccc(N3CCOCC3)cc2)c2ccccc2n1,u,13%,0.71µM*,-24,-15%
O=Cc1cn(Cc2ccccc2F)c2ccccc12,-8%,u,u,-92*,15%
CCn1c(SCC(=O)Nc2ccc(C(C)=O)cc2)nc2nc3c(cc2c1=O)COC(C)(C)C3,36%,x,x,77,-16%
COc1ccc(NC(=O)C2CC(=O)N(CCc3ccc(Cl)cc3)C2)cc1 (stereo not drawn),-3%,u,-12%,-86*,-17%
CCOc1ccc(-n2c(SCc3nc(-c4ccc(OC)cc4)no3)nnc2-c2ccncc2)cc1,u,-13%[46.1 µM],-20%[46.1 µM],-14,x
CN(Cc1ccccc1)C(=O)c1cccc(NC(=O)Cc2cccc([N+](=O)[O-])c2)c1,u,x,x,u,2.8µM*
CCOc1ccc(NC(=O)CSc2nnc(Cn3cnc([N+](=O)[O-])n3)n2C)cc1,15%,u,-5%,-40,2%
Cc1cc(C)n(S(=O)(=O)c2ccccc2)n1,3%,-5%,2%[46.1 µM],-2,-12%
COC(=O)N[C@@H](c1cccc(F)c1)[C@]1(C(=O)OC)CCCC1=O,x,x,3%[14.2 µM],x,x
